# Reference: paper PMC8384837, “Expanding the binding specificity for RNA recognition by a PUF domain”
# Changes are numbered by the printed parent chain.
# How the values were obtained:
# Assay in all cases: yeast three-hybrid, YBZ-1, SC-Leu-His + 0.5 mM 3-AT, 4 days
# Conditions in all cases: tags: N-Gal4 AD-HA kept; label: inside an RPR1-promoter hybrid RNA with tandem MS2 sites; ssRNA
# PUM1 PUF domain R3-GWM = PUM1 PUF domain R3-GWM (Homo sapiens, UniProt Q14671 828-1176, C935G;R936W;Q939M)
# How it was run: (§1)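 The interaction score is the log change in variant frequency from input to selection. Scores were computed in log2 with a pseudocount of 1 for absent variants, using Illumina sequencing of PCR-amplified repeat regions. The input came from four days on SC-Leu and the selection from four days on SC-Leu-His + 0.5 mM 3-AT. The cells were strain YBZ-1 (LexA–MS2 coat fusion, HIS3 reporter) co-expressing Pumilio-1 PUF domain libraries and matching RNA elements from a centromeric plasmid.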
# PUM1 PUF domain R8-SWF = PUM1 PUF domain R8-SWF (Homo sapiens, UniProt Q14671 828-1176, N1122S;Y1123W;Q1126F)
# How it was run: as §1
# PUM1 PUF domain R5-SIC = PUM1 PUF domain R5-SIC (Homo sapiens, UniProt Q14671 828-1176, C1007S;R1008I;Q1011C)
# How it was run: as §1
# PUM1 PUF domain R6-VWG = target: T1, PUM1 PUF domain R6-VWG (Homo sapiens, UniProt Q14671 828-1176, N1043V;Y1044W;Q1047G)
# T1 sequence: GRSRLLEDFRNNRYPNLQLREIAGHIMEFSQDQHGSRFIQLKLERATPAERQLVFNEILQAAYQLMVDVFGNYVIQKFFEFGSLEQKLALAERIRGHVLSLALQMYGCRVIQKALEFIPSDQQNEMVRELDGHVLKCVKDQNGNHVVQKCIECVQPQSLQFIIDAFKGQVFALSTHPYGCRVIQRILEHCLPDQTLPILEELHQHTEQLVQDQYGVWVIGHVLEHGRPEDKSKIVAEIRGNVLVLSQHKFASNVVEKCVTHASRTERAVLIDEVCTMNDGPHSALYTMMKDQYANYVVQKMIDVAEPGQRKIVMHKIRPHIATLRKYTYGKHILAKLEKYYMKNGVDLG
# How it was run: as §1
# PUM1 PUF domain R5-IRP = PUM1 PUF domain R5-IRP (Homo sapiens, UniProt Q14671 828-1176, C1007I;Q1011P)
# How it was run: as §1
# PUM1 PUF domain R6-VFG = target: T2, PUM1 PUF domain R6-VFG (Homo sapiens, UniProt Q14671 828-1176, N1043V;Y1044F;Q1047G)
# T2 sequence: T1 sequence with W217F
# How it was run: as §1
# PUM1 PUF domain R5-RHR = PUM1 PUF domain R5-RHR (Homo sapiens, UniProt Q14671 828-1176, C1007R;R1008H;Q1011R)
# How it was run: as §1
# PUM1 PUF domain R3-WWQ = PUM1 PUF domain R3-WWQ (Homo sapiens, UniProt Q14671 828-1176, C935W;R936W)
# How it was run: as §1
# PUM1 PUF domain R3-YSG = PUM1 PUF domain R3-YSG (Homo sapiens, UniProt Q14671 828-1176, C935Y;R936S;Q939G)
# How it was run: as §1
# PUM1 PUF domain R6-TFM = target: T3, PUM1 PUF domain R6-TFM (Homo sapiens, UniProt Q14671 828-1176, N1043T;Y1044F;Q1047M)
# T3 sequence: T1 sequence with V216T, W217F, G220M
# How it was run: as §1
# PUM1 PUF domain R6-DWI = target: T4, PUM1 PUF domain R6-DWI (Homo sapiens, UniProt Q14671 828-1176, N1043D;Y1044W;Q1047I)
# T4 sequence: T1 sequence with V216D, G220I
# How it was run: as §1
# PUM1 PUF domain R4-SFP = PUM1 PUF domain R4-SFP (Homo sapiens, UniProt Q14671 828-1176, N971S;H972F;Q975P)
# How it was run: as §1
# PUM1 PUF domain R4-CRR = PUM1 PUF domain R4-CRR (Homo sapiens, UniProt Q14671 828-1176, N971C;H972R;Q975R)
# How it was run: as §1
# PUM1 PUF domain R3-RVM = PUM1 PUF domain R3-RVM (Homo sapiens, UniProt Q14671 828-1176, C935R;R936V;Q939M)
# How it was run: as §1
# PUM1 PUF domain R3-QPR = PUM1 PUF domain R3-QPR (Homo sapiens, UniProt Q14671 828-1176, C935Q;R936P;Q939R)
# How it was run: as §1
# PUM1 PUF domain R3-RTS = PUM1 PUF domain R3-RTS (Homo sapiens, UniProt Q14671 828-1176, C935R;R936T;Q939S)
# How it was run: as §1
sequence,measurement,setting,value
GGCUAGAACUAGUGGAUCCCCCGGCGCCCGGCGGCUCGAGCCCGGGUAAGUGUAAAUAGUCUGCAUGCCGCCGGGCGCCAUGCCUGCAGGUCGACUCUAGAAAACAUG,binding signal,PUM1 PUF domain R3-GWM,2.49 log2 enrichment (interaction score)
same,binding signal,PUM1 PUF domain R8-SWF,2.33 log2 enrichment (interaction score)
same,binding signal,PUM1 PUF domain R5-SIC,3.43 log2 enrichment (interaction score)
same,binding signal,PUM1 PUF domain R6-VWG,2.67 log2 enrichment (interaction score)
same,binding signal,PUM1 PUF domain R5-IRP,2.35 log2 enrichment (interaction score)
same,binding signal,PUM1 PUF domain R6-VFG,3.57 log2 enrichment (interaction score)
same,binding signal,PUM1 PUF domain R5-RHR,1.95 log2 enrichment (interaction score)
GGCUAGAACUAGUGGAUCCCCCGGCGCCCGGCGGCUCGAGCCCGGGUAAGUGUAAGUAGUCUGCAUGCCGCCGGGCGCCAUGCCUGCAGGUCGACUCUAGAAAACAUG,binding signal,PUM1 PUF domain R3-GWM,1.14 log2 enrichment (interaction score)
same,binding signal,PUM1 PUF domain R3-WWQ,5.35 log2 enrichment (interaction score)
same,binding signal,PUM1 PUF domain R3-YSG,2.43 log2 enrichment (interaction score)
GGCUAGAACUAGUGGAUCCCCCGGCGCCCGGCGGCUCGAGCCCGGGUAAGUGAAAAUAGUCUGCAUGCCGCCGGGCGCCAUGCCUGCAGGUCGACUCUAGAAAACAUG,binding signal,PUM1 PUF domain R6-TFM,2.84 log2 enrichment (interaction score)
same,binding signal,PUM1 PUF domain R6-VWG,6.85 log2 enrichment (interaction score)
same,binding signal,PUM1 PUF domain R6-DWI,2.33 log2 enrichment (interaction score)
same,binding signal,PUM1 PUF domain R6-VFG,7.53 log2 enrichment (interaction score)
GGCUAGAACUAGUGGAUCCCCCGGCGCCCGGCGGCUCGAGCCCGGGUAAGUGUAUAUAGUCUGCAUGCCGCCGGGCGCCAUGCCUGCAGGUCGACUCUAGAAAACAUG,binding signal,PUM1 PUF domain R4-SFP,7.15 log2 enrichment (interaction score)
GGCUAGAACUAGUGGAUCCCCCGGCGCCCGGCGGCUCGAGCCCGGGUAAGUGUACAUAGUCUGCAUGCCGCCGGGCGCCAUGCCUGCAGGUCGACUCUAGAAAACAUG,binding signal,PUM1 PUF domain R4-SFP,6.2 log2 enrichment (interaction score)
same,binding signal,PUM1 PUF domain R4-CRR,3.13 log2 enrichment (interaction score)
GGCUAGAACUAGUGGAUCCCCCGGCGCCCGGCGGCUCGAGCCCGGGUAAGCGUAAAUAGUCUGCAUGCCGCCGGGCGCCAUGCCUGCAGGUCGACUCUAGAAAACAUG,binding signal,PUM1 PUF domain R8-SWF,1.73 log2 enrichment (interaction score)
GGCUAGAACUAGUGGAUCCCCCGGCGCCCGGCGGCUCGAGCCCGGGUAAGUGUAAUUAGUCUGCAUGCCGCCGGGCGCCAUGCCUGCAGGUCGACUCUAGAAAACAUG,binding signal,PUM1 PUF domain R3-RVM,2.43 log2 enrichment (interaction score)
same,binding signal,PUM1 PUF domain R3-QPR,5.15 log2 enrichment (interaction score)
same,binding signal,PUM1 PUF domain R3-WWQ,2.48 log2 enrichment (interaction score)
same,binding signal,PUM1 PUF domain R3-RTS,3.18 log2 enrichment (interaction score)
